These results are taken from article PMC7862700, “An all-to-all approach to the identification of sequence-specific readers for epigenetic DNA modifications on cytosine”.

Holding throughout (assay): DAPPL (digital affinity profiling via proximity ligation, sequencing); 10 mM Tris-HCl pH 7.5, 50 mM NaCl, 1 mM DTT, 4% glycerol, room temperature, 30 min; GST-TFs on glutathione beads, 16-mer random dsDNA library, 0.1% formaldehyde crosslink after washing; high values mean tight binding
For one assay, the target named is T1, FEV (Homo sapiens, UniProt Q99581 1-238).
T1 sequence: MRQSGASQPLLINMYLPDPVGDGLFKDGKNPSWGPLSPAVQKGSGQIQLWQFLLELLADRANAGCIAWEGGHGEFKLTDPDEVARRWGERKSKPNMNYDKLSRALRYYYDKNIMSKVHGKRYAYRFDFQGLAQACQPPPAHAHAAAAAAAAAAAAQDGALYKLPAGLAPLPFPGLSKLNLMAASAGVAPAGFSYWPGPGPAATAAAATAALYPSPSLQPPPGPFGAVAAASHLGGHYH
The settings on record: protein: recombinant; tags: N-terminal GST; dsDNA, one strand shown. The method in brief:
(§1)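 Binding signal is each hexamer's read frequency for a factor divided by its frequency in the tag-only sample. The factors were GST-fused human transcription factors from yeast, captured on glutathione beads, DNA-barcoded and pooled with that sample. Pools were incubated with 200 nmole of a random double-stranded 16-mer DNA library in Tris/NaCl/DTT/glycerol buffer at room temperature for 30 min, then washed, crosslinked with 0.1% formaldehyde, proximity-ligated with BsaI/T4 ligase (1 h, 37 °C), PCR-amplified and sequenced on an Illumina NextSeq500.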

The target in another assay is ETV5 (Homo sapiens, UniProt P41161 1-510). The following applies: protein: recombinant; tags: N-terminal GST; dsDNA, one strand shown. The method in brief:
as §1

The next assay addresses HSF1 (Homo sapiens, UniProt Q00613 1-529). The following applies: protein: recombinant; tags: N-terminal GST; chain copies: 3; dsDNA, one strand shown. In a few lines:
as §1

In the next assay the target is T2, SPIC (Homo sapiens, UniProt Q8N5J4 1-248).
T2 sequence: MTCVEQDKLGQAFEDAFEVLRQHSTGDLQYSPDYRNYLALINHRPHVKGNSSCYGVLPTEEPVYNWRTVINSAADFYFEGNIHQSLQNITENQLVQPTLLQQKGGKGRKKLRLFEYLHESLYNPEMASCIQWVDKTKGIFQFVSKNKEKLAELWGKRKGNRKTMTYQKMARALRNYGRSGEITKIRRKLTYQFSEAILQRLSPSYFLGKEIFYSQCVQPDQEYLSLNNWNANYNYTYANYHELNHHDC
The settings on record: protein: recombinant; tags: N-terminal GST; dsDNA, one strand shown. In a few lines:
as §1

A further assay addresses ELF4 (Homo sapiens, UniProt Q99607 1-663). The following applies: protein: recombinant; tags: N-terminal GST; dsDNA, one strand shown. In a few lines:
as §1

A further assay concerns the target T3, ELK4 (Homo sapiens, UniProt P28324-2 1-405).
T3 sequence: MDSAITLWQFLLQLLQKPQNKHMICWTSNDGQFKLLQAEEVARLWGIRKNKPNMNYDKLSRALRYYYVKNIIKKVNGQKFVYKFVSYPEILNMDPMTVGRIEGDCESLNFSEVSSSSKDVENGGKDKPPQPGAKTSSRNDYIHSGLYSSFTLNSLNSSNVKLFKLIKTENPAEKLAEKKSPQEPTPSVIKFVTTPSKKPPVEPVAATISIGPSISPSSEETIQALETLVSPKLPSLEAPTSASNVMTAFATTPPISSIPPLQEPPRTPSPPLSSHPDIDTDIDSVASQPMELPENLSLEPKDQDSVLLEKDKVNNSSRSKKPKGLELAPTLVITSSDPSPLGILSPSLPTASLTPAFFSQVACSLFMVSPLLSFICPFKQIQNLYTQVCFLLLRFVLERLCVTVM
The following applies: protein: recombinant; tags: N-terminal GST; dsDNA, one strand shown. The method in brief:
as §1

Another assay concerns the target T4, ETV2 (Homo sapiens, UniProt O00321 1-342).
T4 sequence: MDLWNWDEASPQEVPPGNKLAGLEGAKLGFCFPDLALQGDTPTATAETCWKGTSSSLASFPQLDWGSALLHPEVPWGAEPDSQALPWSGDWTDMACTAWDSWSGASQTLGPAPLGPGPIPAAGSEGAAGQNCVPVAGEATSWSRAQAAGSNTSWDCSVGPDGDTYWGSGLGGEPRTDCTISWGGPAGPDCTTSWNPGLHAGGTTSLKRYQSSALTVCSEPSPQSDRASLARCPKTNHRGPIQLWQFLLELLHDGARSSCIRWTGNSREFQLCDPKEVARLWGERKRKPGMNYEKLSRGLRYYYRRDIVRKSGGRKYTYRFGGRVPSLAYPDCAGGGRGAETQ
The settings on record: protein: recombinant; tags: N-terminal GST; dsDNA, one strand shown. In a few lines:
as §1

For a further assay, the target named is T5, ELF3 (Homo sapiens, UniProt P78545 1-371).
T5 sequence: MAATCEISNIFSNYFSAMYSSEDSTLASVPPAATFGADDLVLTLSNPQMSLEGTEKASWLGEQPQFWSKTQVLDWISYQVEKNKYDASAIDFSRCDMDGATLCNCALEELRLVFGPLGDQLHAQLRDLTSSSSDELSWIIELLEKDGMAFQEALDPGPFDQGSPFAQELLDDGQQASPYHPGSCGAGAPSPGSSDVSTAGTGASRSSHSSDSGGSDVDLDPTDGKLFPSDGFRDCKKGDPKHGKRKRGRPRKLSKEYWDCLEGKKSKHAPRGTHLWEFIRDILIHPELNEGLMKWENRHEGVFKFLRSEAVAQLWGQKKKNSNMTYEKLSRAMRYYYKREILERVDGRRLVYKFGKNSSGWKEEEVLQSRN
The settings on record: protein: recombinant; tags: N-terminal GST; dsDNA, one strand shown. In a few lines: as §1

For a further assay, the target named is CRX (Homo sapiens, UniProt O43186 1-299). The following applies: protein: recombinant; tags: N-terminal GST; dsDNA, one strand shown. The method in brief:
as §1

The target in another assay is ETV1 (Homo sapiens, UniProt P50549 1-477). The settings on record: protein: recombinant; tags: N-terminal GST; dsDNA, one strand shown. The method in brief: as §1
Sequence of ETV1 (P50549 whole entry): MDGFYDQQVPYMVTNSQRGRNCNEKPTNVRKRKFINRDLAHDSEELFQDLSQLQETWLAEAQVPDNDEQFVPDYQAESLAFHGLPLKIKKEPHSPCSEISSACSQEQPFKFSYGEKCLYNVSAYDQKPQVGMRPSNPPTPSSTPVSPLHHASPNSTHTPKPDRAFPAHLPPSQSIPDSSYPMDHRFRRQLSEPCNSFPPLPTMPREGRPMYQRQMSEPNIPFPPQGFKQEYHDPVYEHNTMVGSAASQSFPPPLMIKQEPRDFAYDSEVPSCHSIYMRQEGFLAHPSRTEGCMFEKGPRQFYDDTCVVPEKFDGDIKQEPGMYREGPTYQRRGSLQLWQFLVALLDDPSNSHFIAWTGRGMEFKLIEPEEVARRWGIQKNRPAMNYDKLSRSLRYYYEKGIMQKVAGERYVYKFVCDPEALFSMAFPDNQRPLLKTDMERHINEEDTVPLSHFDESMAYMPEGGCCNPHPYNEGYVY
Another assay addresses T6, ERF (Homo sapiens, UniProt P50548 1-548).
T6 sequence: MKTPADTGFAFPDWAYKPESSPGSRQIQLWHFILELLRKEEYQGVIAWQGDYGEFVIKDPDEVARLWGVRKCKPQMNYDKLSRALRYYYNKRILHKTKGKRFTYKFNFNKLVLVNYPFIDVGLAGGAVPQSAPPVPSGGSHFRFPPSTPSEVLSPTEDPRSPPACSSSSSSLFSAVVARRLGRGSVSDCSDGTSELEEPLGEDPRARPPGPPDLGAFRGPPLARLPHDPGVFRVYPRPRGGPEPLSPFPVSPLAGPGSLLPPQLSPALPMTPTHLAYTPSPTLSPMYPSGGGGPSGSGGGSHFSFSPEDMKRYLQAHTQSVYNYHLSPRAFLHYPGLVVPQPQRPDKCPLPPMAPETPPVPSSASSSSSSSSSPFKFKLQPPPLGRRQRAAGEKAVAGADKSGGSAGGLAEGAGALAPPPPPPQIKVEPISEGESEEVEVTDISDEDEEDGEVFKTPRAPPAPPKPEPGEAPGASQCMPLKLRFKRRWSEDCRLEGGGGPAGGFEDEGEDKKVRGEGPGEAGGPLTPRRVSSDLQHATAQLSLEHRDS
The following applies: protein: recombinant; tags: N-terminal GST; dsDNA, one strand shown. In a few lines: as §1

The next assay deals with T7, ETV3L (Homo sapiens, UniProt Q6ZN32 1-361).
T7 sequence: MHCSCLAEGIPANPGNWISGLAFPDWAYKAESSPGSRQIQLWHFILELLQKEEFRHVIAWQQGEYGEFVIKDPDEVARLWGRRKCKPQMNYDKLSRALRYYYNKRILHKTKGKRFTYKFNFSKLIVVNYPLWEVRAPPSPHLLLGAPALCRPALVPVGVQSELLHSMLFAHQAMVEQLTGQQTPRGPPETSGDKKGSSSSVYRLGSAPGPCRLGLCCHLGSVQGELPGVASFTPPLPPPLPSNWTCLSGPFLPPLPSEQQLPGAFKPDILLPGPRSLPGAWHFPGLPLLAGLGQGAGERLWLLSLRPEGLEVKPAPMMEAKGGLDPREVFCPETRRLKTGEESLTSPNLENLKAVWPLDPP
The settings on record: protein: recombinant; tags: N-terminal GST; dsDNA, one strand shown. In a few lines:
as §1

For another assay, the target named is T8, ETS2 (Homo sapiens, UniProt P15036 1-469).
T8 sequence: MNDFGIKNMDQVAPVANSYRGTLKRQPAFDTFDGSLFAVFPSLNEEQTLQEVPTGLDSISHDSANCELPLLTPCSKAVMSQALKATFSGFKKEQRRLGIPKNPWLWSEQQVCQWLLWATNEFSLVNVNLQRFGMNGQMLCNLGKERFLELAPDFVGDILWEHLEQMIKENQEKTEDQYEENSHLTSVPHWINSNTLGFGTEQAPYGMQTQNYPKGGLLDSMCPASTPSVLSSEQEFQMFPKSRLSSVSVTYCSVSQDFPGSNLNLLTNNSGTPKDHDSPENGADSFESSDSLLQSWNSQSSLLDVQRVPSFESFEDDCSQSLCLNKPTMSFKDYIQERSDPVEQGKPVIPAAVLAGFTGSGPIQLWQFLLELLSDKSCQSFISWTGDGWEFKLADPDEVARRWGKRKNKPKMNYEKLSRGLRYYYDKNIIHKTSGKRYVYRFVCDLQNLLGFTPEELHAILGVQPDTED
The following applies: protein: recombinant; tags: N-terminal GST; dsDNA, one strand shown. In a few lines: as §1

The target of a further assay is T9, SPDEF (Homo sapiens, UniProt O95238 1-335).
T9 sequence: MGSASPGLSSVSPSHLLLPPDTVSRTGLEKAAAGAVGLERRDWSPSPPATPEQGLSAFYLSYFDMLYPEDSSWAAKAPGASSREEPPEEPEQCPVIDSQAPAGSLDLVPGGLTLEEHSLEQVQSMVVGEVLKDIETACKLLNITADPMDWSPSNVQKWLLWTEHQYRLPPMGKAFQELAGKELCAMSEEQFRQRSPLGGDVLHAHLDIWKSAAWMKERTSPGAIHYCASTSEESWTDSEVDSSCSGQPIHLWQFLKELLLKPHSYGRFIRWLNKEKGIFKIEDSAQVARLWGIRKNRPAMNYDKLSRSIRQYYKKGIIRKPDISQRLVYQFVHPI
The settings on record: protein: recombinant; tags: N-terminal GST; dsDNA, one strand shown. In a few lines:
as §1

The target in the next assay is T10, ETV7 (Homo sapiens, UniProt Q9Y603 1-341).
T10 sequence: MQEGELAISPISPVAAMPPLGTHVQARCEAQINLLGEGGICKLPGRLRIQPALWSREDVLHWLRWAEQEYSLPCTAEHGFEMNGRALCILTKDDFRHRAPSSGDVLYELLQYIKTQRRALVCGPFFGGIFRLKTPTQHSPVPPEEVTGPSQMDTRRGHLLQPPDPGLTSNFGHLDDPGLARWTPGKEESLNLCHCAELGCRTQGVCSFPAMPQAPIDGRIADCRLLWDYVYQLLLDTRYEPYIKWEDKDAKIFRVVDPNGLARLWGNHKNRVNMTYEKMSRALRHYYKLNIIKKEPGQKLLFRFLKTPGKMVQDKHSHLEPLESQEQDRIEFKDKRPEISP
The settings on record: protein: recombinant; tags: N-terminal GST; dsDNA, one strand shown. The method in brief: as §1

For another assay, the target named is T11, ELF5 (Homo sapiens, UniProt Q9UKW6-2 1-255).
T11 sequence: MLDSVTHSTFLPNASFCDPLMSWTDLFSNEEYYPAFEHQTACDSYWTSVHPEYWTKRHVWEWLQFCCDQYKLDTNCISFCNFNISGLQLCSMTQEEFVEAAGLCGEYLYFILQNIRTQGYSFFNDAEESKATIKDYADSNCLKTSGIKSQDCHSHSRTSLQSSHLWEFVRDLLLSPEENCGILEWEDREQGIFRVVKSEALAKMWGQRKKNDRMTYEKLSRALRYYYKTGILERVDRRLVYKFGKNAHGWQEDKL
The settings on record: protein: recombinant; tags: N-terminal GST; dsDNA, one strand shown. The method in brief:
as §1

In a further assay the target is T12, ETV3 (Homo sapiens, UniProt P41162-2 1-143).
T12 sequence: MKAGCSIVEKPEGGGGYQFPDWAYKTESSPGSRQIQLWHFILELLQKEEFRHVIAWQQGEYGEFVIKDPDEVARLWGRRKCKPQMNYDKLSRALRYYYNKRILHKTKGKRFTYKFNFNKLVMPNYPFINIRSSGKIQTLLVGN
The following applies: protein: recombinant; tags: N-terminal GST; dsDNA, one strand shown. In a few lines: as §1

The next assay concerns the target ETV6 (Homo sapiens, UniProt P41212 1-452). The following applies: protein: recombinant; tags: N-terminal GST; dsDNA, one strand shown. The method in brief:
as §1

Sequence of HSF1 (Q00613 whole entry): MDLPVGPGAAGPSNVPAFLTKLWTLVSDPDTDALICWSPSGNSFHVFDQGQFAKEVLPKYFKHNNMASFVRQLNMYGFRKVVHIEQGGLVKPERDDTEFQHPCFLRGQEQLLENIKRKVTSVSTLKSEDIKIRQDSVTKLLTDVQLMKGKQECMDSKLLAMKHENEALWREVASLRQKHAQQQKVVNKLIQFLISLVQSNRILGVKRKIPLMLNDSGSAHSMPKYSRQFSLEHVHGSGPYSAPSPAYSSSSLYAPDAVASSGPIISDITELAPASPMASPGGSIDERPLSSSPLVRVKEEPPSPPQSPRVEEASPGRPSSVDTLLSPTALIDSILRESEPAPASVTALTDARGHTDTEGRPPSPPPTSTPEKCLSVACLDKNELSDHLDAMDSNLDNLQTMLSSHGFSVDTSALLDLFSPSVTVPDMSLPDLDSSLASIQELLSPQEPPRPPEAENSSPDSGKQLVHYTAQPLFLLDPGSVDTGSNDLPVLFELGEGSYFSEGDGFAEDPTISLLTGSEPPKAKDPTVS
Sequence of ETV5 (P41161 whole entry): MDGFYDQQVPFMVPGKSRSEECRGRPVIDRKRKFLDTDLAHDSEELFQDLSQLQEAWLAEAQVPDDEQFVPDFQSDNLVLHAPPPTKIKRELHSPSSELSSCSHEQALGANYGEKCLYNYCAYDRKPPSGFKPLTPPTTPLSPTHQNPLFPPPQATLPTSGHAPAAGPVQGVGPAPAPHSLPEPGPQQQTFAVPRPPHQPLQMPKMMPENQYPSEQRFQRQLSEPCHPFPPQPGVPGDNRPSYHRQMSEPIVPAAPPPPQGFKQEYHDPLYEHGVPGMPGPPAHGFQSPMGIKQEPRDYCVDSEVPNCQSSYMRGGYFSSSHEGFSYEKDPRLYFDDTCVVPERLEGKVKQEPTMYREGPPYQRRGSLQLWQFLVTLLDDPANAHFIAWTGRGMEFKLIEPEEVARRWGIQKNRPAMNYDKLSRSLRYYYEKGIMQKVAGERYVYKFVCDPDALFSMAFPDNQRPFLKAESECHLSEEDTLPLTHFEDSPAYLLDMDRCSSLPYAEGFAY
Sequence of CRX (O43186 whole entry): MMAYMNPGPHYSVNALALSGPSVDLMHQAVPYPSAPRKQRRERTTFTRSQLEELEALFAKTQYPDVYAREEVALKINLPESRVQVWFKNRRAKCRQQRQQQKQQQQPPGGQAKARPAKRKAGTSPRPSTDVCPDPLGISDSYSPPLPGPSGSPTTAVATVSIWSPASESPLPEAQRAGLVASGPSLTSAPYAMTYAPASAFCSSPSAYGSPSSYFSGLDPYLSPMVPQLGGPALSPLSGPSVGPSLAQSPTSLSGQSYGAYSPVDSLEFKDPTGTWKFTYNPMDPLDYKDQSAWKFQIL
Sequence of ETV6 (P41212 whole entry): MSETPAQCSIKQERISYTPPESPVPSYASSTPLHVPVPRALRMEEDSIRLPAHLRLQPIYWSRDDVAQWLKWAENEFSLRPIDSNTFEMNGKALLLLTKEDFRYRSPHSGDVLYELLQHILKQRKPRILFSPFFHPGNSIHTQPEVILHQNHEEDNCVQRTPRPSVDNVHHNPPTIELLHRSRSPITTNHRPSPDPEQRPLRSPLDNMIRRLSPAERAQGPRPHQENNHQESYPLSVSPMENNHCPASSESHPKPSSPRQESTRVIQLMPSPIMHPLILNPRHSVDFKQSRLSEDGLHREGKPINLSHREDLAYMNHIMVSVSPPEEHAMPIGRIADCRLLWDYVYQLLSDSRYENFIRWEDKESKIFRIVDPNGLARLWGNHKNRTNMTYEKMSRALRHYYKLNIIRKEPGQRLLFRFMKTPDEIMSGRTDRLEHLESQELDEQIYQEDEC
Sequence of ELF4 (Q99607 whole entry): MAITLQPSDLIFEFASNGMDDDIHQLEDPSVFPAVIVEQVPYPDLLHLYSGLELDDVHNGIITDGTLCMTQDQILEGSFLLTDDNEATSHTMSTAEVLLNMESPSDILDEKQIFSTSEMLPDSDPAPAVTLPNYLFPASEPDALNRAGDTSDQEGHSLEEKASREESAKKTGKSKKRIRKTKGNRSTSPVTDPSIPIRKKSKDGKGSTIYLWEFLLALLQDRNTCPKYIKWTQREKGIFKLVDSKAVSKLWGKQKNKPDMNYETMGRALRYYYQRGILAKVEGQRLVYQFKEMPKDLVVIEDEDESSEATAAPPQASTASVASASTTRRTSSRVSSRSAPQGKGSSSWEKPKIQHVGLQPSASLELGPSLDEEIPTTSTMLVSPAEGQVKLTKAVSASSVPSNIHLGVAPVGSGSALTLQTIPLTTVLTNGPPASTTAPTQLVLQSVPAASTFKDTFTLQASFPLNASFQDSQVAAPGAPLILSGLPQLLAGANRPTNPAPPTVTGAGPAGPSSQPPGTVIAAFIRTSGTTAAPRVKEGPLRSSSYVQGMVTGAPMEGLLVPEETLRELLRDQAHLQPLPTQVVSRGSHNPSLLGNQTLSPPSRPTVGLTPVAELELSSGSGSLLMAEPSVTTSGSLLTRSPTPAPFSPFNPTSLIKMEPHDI

For the sequence ACTTCA, the binding signal with FEV was 1.38 fold enrichment (6-mer frequency, TF over GST control); with ETV5 it was 1.42 fold enrichment (6-mer frequency, TF over GST control); with HSF1, 1.18 fold enrichment (6-mer frequency, TF over GST control); with SPIC it was 1.55 fold enrichment (6-mer frequency, TF over GST control); with ELF4, 1.33 fold enrichment (6-mer frequency, TF over GST control); in the assay with ELK4, 1.56 fold enrichment (6-mer frequency, TF over GST control). The binding signal with ETV2 is 1.37 fold enrichment (6-mer frequency, TF over GST control); with ELF3 it was 1.44 fold enrichment (6-mer frequency, TF over GST control); in the assay with CRX, 1.17 fold enrichment (6-mer frequency, TF over GST control); in the assay with ETV1 it was 1.48 fold enrichment (6-mer frequency, TF over GST control); in the assay with ERF it was 1.33 fold enrichment (6-mer frequency, TF over GST control); with ETV3L it was 1.4 fold enrichment (6-mer frequency, TF over GST control). Besides, the binding signal is 1.42 fold enrichment (6-mer frequency, TF over GST control) with ETS2; 1.37 fold enrichment (6-mer frequency, TF over GST control) in the assay with SPDEF; 1.54 fold enrichment (6-mer frequency, TF over GST control) in the assay with ETV7; 1.4 fold enrichment (6-mer frequency, TF over GST control) with ELF5; 1.29 fold enrichment (6-mer frequency, TF over GST control) in the assay with ETV3; 1.35 fold enrichment (6-mer frequency, TF over GST control) in the assay with ETV6.
